Assay outcomes deposited in PubChem BioAssay by National Center for Advancing Translational Sciences (NCATS).
Pol kappa inh-1 – inhibitors of human DNA polymerase kappa | Q9UBT6 | purified Pol kappa, fluorescent DNA synthesis assay, 10 min | Potency, µM (top dose mostly 107 µM), for the others: at the top dose activity, negative = inhibition, usual class: inhibitors | hit rate 0.53% among 400,000; further: potency means the concentration at half of the fitted maximal effect; on the % scale 0 is the no-effect control and ±100 the full control effect
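Pol kappa 10 nM + cpd, 15 min RT; start w/ substrate 50 nM final; fluorescence kinetic read, 0 and 10 min. Neg ctrl: buffer, no enzyme.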
FEN1 inhibitor – blocks human flap endonuclease 1; P39748; hit rate 0.35% among 390,000; Recombinant FEN1 flap cleavage, fluorescence, 15 min; Potency, µM (titrated, usually from 114 µM), inactives show top-dose activity change, negative = inhibition, actives largely listed as inhibitors; further: potency means the concentration at half of the fitted maximal effect; on the % scale 0 is the no-effect control and ±100 the full control effect; nearly all actives have a fitted effect of over 65% in size
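Steps: FEN1 (10 nM) dispensed; compound added by pin tool; 15 min at room temperature; substrate added to 50 nM final; reads at 0 min and 15 min; data normalized and fitted (four-parameter Hill).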
Pol eta inh-1 – inhibitors of human DNA polymerase eta; Q9Y253; recombinant Pol eta, fluorescent DNA replication assay; hit rate 1.2% among 390,000; Potency, µM (top dose mostly 114 µM), for the others: at the highest dose activity change, negative = inhibition, actives largely listed as inhibitors; further: potency means the concentration at half of the fitted maximal effect; on the % scale 0 is the no-effect control and ±100 the full control effect
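Fluorescent replication assay: 50 nM final substrate added after a 15 min room-temperature compound preincubation with 10 nM enzyme. Signal taken at 0 min and again at 10 min.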
POLI inh – blocks human DNA polymerase iota activity; AID 588590; Potency, µM (series often up to 115 µM), for inactives: at the top dose activity, negative = inhibition, actives largely listed as inhibitors; hit rate 1% among 390,000; Q9UNA4; Pol iota fluorescent replication assay, 10 min; further: potency means the concentration at half of the fitted maximal effect
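Pol iota at 10 nM preincubated 15 min with compounds at room temperature; reaction started with fluorescent substrate, 50 nM final. Fluorescence read kinetically at 0 and 10 min; buffer-only wells as negative control.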
POLB inh – inhibitors of human DNA polymerase beta. P06746. Potency, µM (doses to about 114 µM), for inactives: at the highest dose activity change, negative = inhibition, most hits filed as inhibitors. Pol beta primer extension/strand displacement, fluorescence kinetic. AID 485314. hit rate 1.3% among 340,000; further: potency means the concentration at half of the fitted maximal effect; on the % scale 0 is the no-effect control and ±100 the full control effect
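Pol beta (10 nM) and compounds were preincubated 15 min at room temperature, then 50 nM substrate (final) started primer extension/strand displacement. Reads were taken at 0 and 10 min; concentration-response data were fitted to a four-parameter Hill equation.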
PI5P4K alpha inh – PI5P4K alpha (human) kinase inhibition | PI5P4Kalpha enzyme, ADP-Glo luminescence, 60 min; stronger effect = lower value | max response, % | P48426 | hit rate 1.2% among 330,000; active means max response of -50% or lower; inconclusive means between -30% and -50%; inactive means -30% or higher; further: value at the top dose of about 77 µM; on the % scale 0 is the no-effect control and ±100 the full control effect
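PI5P4Kalpha ADP-Glo assay; 5 microM ATP final; 60 min RT reaction; HEPES pH 7.4/EGTA/CHAPS, 5% DMSO; controls lacking substrate or enzyme; luminescent end-point.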
TbPGK inh – blocks T. brucei phosphoglycerate kinase; shares compounds with Pol kappa inh-1; TbPGK coupled GAPDH assay, Kinase-Glo luminescence; Potency, µM (series often up to 57.5 µM), for inactives: top-dose activity change, negative = inhibition, actives largely listed as inhibitors; hit rate 79% among 500; further: potency means the concentration at half of the fitted maximal effect; on the % scale 0 is the no-effect control and ±100 the full control effect; nearly all actives have a fitted effect of over 65% in size
Target sequence (P07378 whole entry, looked up): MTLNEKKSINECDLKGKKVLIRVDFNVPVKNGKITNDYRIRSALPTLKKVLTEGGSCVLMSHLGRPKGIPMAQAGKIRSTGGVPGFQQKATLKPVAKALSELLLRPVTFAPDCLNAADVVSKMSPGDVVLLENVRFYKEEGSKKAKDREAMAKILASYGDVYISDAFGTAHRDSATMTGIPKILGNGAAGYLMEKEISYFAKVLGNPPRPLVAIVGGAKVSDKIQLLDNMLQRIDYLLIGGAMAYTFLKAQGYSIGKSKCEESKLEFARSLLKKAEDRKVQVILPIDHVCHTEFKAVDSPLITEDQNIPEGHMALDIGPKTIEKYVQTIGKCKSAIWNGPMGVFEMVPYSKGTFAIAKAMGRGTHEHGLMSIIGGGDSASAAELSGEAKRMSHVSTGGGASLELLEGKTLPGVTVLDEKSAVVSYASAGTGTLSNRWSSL
Pol iota confirm – Human Pol iota inhibitor confirmatory assay; shares compounds with Pol kappa inh-1; Pol iota primer extension, TAMRA/BHQ fluorescence; Potency, µM, most hits filed as inhibitors; hit rate 77% among 1,500; AID 720496; further: potency means the concentration at half of the fitted maximal effect
Pol kappa inh-2 – confirmation of human DNA polymerase kappa inhibitors | shares compounds with Pol eta inh-1 | purified Pol-kappa, fluorescent strand-displacement substrate | Potency, µM, hits mostly inhibitors | hit rate 76% among 920 | AID 720501; further: potency means the concentration at half of the fitted maximal effect
Pol eta inh-2 – Pol eta (human) inhibition, cherry-pick confirmation; hit rate 64% among 2,600; shares compounds with Pol eta inh-1; Pol eta primer extension, TAMRA/BHQ fluorescence, 10 min; Potency, µM, usual class: inhibitors; further: potency means the concentration at half of the fitted maximal effect
Numbers without * were called inactive; ? = inconclusive; / = no result given; [ ] = another dose, or the depositor's remark. Compounds with a hit are over-represented: about 2.8% of the library has one in this group of screens. Unless noted, the call rests on the fitted dose curve; in most records, active means well fitted curve in the direction sought with a large enough effect; inconclusive means small, poorly fitted or top-dose-only effect, or another doubt; inactive means no such curve, though single readings can be large; an effect the other way counts as inactive or inconclusive.

SMILES	Pol kappa inh-1	FEN1 inhibitor	Pol eta inh-1	POLI inh	POLB inh	PI5P4K alpha inh	Pol iota confirm	Pol eta inh-2	others
O=C(Nc1cc2c(oc1=O)CCCC2=O)c1ccc(Cl)cc1	18µM*	56µM*	11µM*	-98%	3.5µM*	/	15*	8.5*
COc1ccccc1-c1nc(CNC(=O)NC2CCCCC2)c(C)o1	0%[60.1 µM]	-4%	-16%	31%	-26%	/	/	/
O=C1C(=C(I)I)c2ccccc2-c2ccccc21	-9%	-16%	22µM*	?	/	5	21*	24*
Cc1cc(NC(=O)CSc2ccc(-c3nc4cc(C)c(C)cc4[nH]3)cn2)no1	8%	7%	-16%	23%	0%	/	/	/	TbPGK inh=5%
COc1ccc2nc(NC(=O)c3nc(S(=O)(=O)Cc4ccccc4)ncc3Cl)sc2c1	?	18%	?	?	5.6µM*	/	30*	76*
CCCCCCc1c(C)c2ccc(OCC(=O)N[C@@H](Cc3ccccc3)C(=O)O)cc2oc1=O	-6%	-22%	35µM*	0%	14%	1	84*	?
COC(=O)C[C@@H]1CC[C@@H](NS(=O)(=O)c2ccc(OC)cc2)[C@@H](CO)O1	/	/	/	/	/	2	/	/
CCOc1cc(/C=N/Nc2ccc(S(=O)(=O)Nc3ccccc3C(=O)O)cc2[N+](=O)[O-])cc(Cl)c1O	/	/	25µM*	/	/	-69*	47*	67*	Pol kappa inh-2=24*
NS(=O)(=O)c1ccc(CCNC(=O)CCS(=O)(=O)c2ccc(Br)cc2)cc1	-2%	11%	20µM*	2%	28µM*	-14	38*	43*
COc1ccc(-c2coc3c(C)c4oc(=O)c(CC(=O)O)c(C)c4cc23)cc1	-1%	14%	-13%	117%	-6%	-24	/	/
COc1ccc2nc(-n3c(O)c(C4=c5ccccc5=NC4=O)[nH]c3=S)sc2c1	?	32µM*	8.9µM*	?	8.9µM*	-67*	27*	27*	Pol kappa inh-2=17*
CCc1cc2c(=O)c(-c3nc4ccccc4n3C)coc2c(CN2CCCCC2)c1O	-2%[60.1 µM]	-16%	3%	31%	19%	-5	/	/
O=C(CSc1ccsc1[N+](=O)[O-])NCCc1ccccc1	-3%	4%	2%	-14%	?	/	/	/
COCC(=O)Nc1ccc([N+](=O)[O-])cc1OC	2%	5%	-22%	27%	0%	-7	/	/
Cc1ccc(Cl)cc1-n1ncc2c(N3CCN(Cc4ccccc4)CC3)ncnc21	-20%[60.1 µM]	9%	-6%	18%	6%	/	/	/
CCN(CC(=O)Nc1c(F)cccc1F)C(=O)c1ccc(C(=O)c2ccccc2)cc1	-16%	-2%	1%	10%	/	3	/	/
CC(=O)c1c(C)oc(C)c1CSCc1ccc(C(=O)O)o1	32µM*	-17%	6.3µM*	7.9µM*	13µM*	/	47*	?
Cc1cccc(C(=O)Oc2ccc(/C=N/NC(=O)c3cc(O)cc(O)c3)cc2)c1	50µM*	?	7.9µM*	18µM*	7.1µM*	-77*	67*	34*	Pol kappa inh-2=15*
CC1=C(C#N)c2nc(N)c(C#N)c(C)c2/C1=C\c1ccc(OCC(=O)O)c(Cl)c1	79µM*	?	7.9µM*	?	-17%	?	47*	19*	Pol kappa inh-2=19*
O=C(CN1CCOCC1)NNc1c2ccccc2nc2ccccc12	-25%	-24%	-16%	13%	-6%	-2	/	/
O=C(COc1ccc(/C=N/NC(=O)c2ccccc2O)cc1)Nc1ccccc1	?	6%	?	?	18µM*	-14	/	/	TbPGK inh=15µM*;Pol kappa inh-2=47*
CCOC(=O)C1=C(C)N=c2s/c(=C/c3ccc(OCC(=O)O)c(OC)c3)c(=O)n2C1c1ccc(Cl)cc1 (stereo unspecified)	?	50µM*	20µM*	10µM*	/	?	15*	34*	TbPGK inh=10µM*;Pol kappa inh-2=7.5*
N#C/C(=C/c1ccc(OC(=O)c2ccc(Br)s2)cc1)c1nc2ccccc2[nH]1	-28%	-29%	-8%	59%	/	-23	/	/
CC1=C(C(=O)OCC2CCCCC2)C(c2ccc(Cl)cc2)CC(=O)N1 (stereo unspecified)	-11%	-28%	?	2%	0%	/	/	/
CCOc1cc(C(c2c(C)[nH][nH]c2=O)c2c(C)[nH][nH]c2=O)cc([N+](=O)[O-])c1O	-12%	-3%	-16%	?	47%	-18	/	/
SMILES	Pol kappa inh-1	FEN1 inhibitor	Pol eta inh-1	POLI inh	POLB inh	PI5P4K alpha inh	Pol iota confirm	Pol eta inh-2	others
Nc1nc(NCc2ccc(Cl)c(Cl)c2)c2[nH]cnc2n1	-1%	-6%	/	55%	/	/	/	/
CC(C)(C)n1ncc2c(=O)n(Cc3ccc(C#N)cc3F)cnc21	2%	-4%	/	0%	/	/	/	/
CC(C)CCN1CCN(Cc2ccon2)CC1CCO (stereo unspecified)	10%	51%	-9%	12%	37%	1	/	/
O=C(Nc1ccccc1SC(=O)c1ccccc1)c1ccccc1	/	/	-14%	/	/	?	/	/
CC(=O)Nc1cc(C(=O)CSc2nnc(C3CC3)n2C2CC2)ccc1O	35µM*	-16%	11µM*	8.9µM*	/	-72*	?	76*
COCCN=c1scc(-c2ccccc2)n1/N=C/c1c[nH]c2ccccc12	-15%	-24%	-8%	-7%	14%	21	/	/
